NADH enzymes: inhibitors of PK/LDH coupling enzymes, profiling panel, artefact control, biochemical, MLSMR library | coupled PK/LDH NADH assays, four targets | IC50, µM (highest dose often 10 µM) | hit rate 0.02% among 65,000 | AID 774, 2007;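 active = single-dose screening hits from any of four coupled enzyme assays that gave an IC50 when retested across doses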;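 note: the DPM-DC format reads NADH fluorescence rather than 340 nm absorbance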
PMK inhibit: S. pneumoniae PMK inhibitors, primary screen, biochemical, mevalonate pathway, pilot trial included | phosphomevalonate kinase (Streptococcus pneumoniae D39) | purified PMK, PK/LDH-coupled NADH absorbance 340 nm | inhibition, % at 10 µM | hit rate 0.49% among 65,000;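 active = top-ranked compounds by inhibition in the single 10 µM screen, taking a fixed number of the strongest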
Abs 340nm: compound light absorbance at 340 nm, profiling panel, artefact control, biochemical, MLSMR library, data from PS, PMK, MK assays; compound absorbance at 340 nm, fold over control; fold change at 10 µM; 65,000 tested, under 10 active;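 active = at 10 µM dose, initial 340 nm absorbance at least 2 fold that of control wells; inactive = change under 2 fold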;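 note: initial absorbance extrapolated from kinetic A340 decline of NADH oxidation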
Spn MK inh: S. pneumoniae MK inhibitors, primary screen, biochemical, PK/LDH-coupled NADH absorbance | mevalonate kinase [Streptococcus pneumoniae D39] | purified MK, PK/LDH-coupled NADH absorbance 340 nm | inhibition, % at 10 µM | hit rate 0.48% among 65,000 | AID 555, 2006;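 active = ranked among the strongest by inhibition in the single 10 µM screen, a fixed top-ranked set picked for dose follow-up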
DPM-DC inhibit: S. pneumoniae DPM-DC inhibitors, primary screen, biochemical, PK/LDH-coupled NADH fluorescence; hit rate 0.49% among 65,000; purified DPM-DC; calls only at 10 µM;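 active = the 320 compounds with the highest percent inhibition in the single-dose primary screen, excluding strongly autofluorescent ones, cut at about 32% in these data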;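 note: kinetic rate of NADH fluorescence loss reporting ADP formed by the decarboxylase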
Fluor 339 460: intrinsic fluorescence of library compounds, ex339/em460 – biochemical, MLSMR library, data from DPM-DC assay, artefact control, profiling panel | compound autofluorescence, ex339/em460 nm, NADH buffer; active compounds read high; 1 = no-compound wells, NADH background | fluorescence fold increase at 10 µM | hit rate 5.5% among 65,000;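 active = at 10 µM, mean starting fluorescence two-fold or more over control wells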;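 note: signal is the first read of a kinetic run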
Each line names hits and unclear results; the compound was inactive in the other large screens. A selection: hits, their analogues and other compounds. The true share with any hit is near 6.3%.

COc1ccc(CN(Cc2cc3cc4c(cc3[nH]c2=O)OCO4)C(=O)NC2CCCCC2)cc1	Fluor 339 460 2.5
CCN(CC)CCNc1nc2ccccc2n1C	none
CCN(CC)CCNC(=O)c1nn(-c2ccc(C)cc2)c(=O)c2c1c1ccccc1n2C	Fluor 339 460 3.07
Cc1[nH]c(=O)[nH]c(=O)c1S(=O)(=O)N1c2ccc(F)cc2CCC1C (stereo not given)	none
Cc1nc(N2CCOCC2)c(C#N)c2c1COC(C)(C)C2	Fluor 339 460 2.3 (not shown: DPM-DC inhibit)
CCCc1nc(SCC(=O)c2ccc(OC)cc2)c2c(=O)n(C)c(=O)n(C)c2n1	none
CCCc1cc(NCCCCO)n2c(nc3ccccc32)c1C#N	Fluor 339 460 2.4 (not shown: DPM-DC inhibit)
COc1cc(=O)n(C)c2cc(N(C)C)ccc12	Fluor 339 460 4 (not shown: DPM-DC inhibit)
CCN(CC)c1ccc2c(C)c(-c3ccc(N)cc3)c(=O)oc2c1	Fluor 339 460 2.47 (not shown: DPM-DC inhibit)
CCOc1ccccc1OCCCCN1CCCC1	Spn MK inh 50.0
CCOc1ccc2[nH]c(=O)c(CN(CCN3CCOCC3)Cc3nnnn3C(C)(C)CC)cc2c1	Fluor 339 460 2.6
CCOC(=O)c1cc(-c2cccs2)nc2onc(C)c12	Fluor 339 460 4.83 (not shown: DPM-DC inhibit)
Cc1ccc(C)c(NC(=O)Cn2nc(C)c3ccccc3c2=O)c1	none
COCCNc1cc(C)c(C#N)c2nc3ccccc3n12	Fluor 339 460 2.3 (not shown: DPM-DC inhibit)
CN1CCN(Cc2nc3c(c(=O)n(C)c(=O)n3C)n2CCc2ccccc2)CC1	none
CSc1nc2ccc(NS(=O)(=O)c3ccc4c(c3)OCCO4)cc2s1	none
Nc1c(C(=O)Nc2ccc(Cl)cc2)oc2ccccc12	Fluor 339 460 2.1 (not shown: DPM-DC inhibit)
Cc1cccn2c(=O)c3cc(C(=O)NCCN4CCOCC4)c(=N)n(CCc4ccccc4)c3nc12	Fluor 339 460 2.3 (not shown: DPM-DC inhibit)
C#C[C@]1(O)CC[C@H]2[C@@H]3CCc4cc(O)ccc4[C@H]3CC[C@@]21C	none
CCc1ccc2[nH]c(=O)c(CN(CCCN3CCOCC3)C(=O)Nc3ccc(Cl)cc3)cc2c1	none
N#CCCn1nc(-c2ccccc2)cc1Nc1ccccc1NC(=O)c1cccs1	none
CCOC(=O)c1sc2nc(N3CCCC3)c3c(c2c1N)CC(C)(C)OC3	Fluor 339 460 2.97 (not shown: DPM-DC inhibit)
CC(C)Cn1c(SCc2nnc(-c3cccs3)o2)nc(O)cc1=O	none
Cc1cc(NC(=O)CCCS(=O)(=O)c2nc(-c3cccs3)cc(C(F)(F)F)n2)no1	Fluor 339 460 3.37 (not shown: DPM-DC inhibit)
O=c1c2[nH]c3cccc(Cl)c3c2ncn1Cc1ccncc1	none
CC(=O)c1cc2c(cc1NC(=O)CSc1nc3ccccc3o1)OCO2	Fluor 339 460 2.37
O=C(Nc1ccc2c(c1)OC1(CCCC1)O2)C1CC1	none
CCOC(=O)C1CCCN(C(=O)c2cc3c(=O)n(C)c4ccccc4c3n2C)C1 (stereo not given)	none
Cn1c(Cl)cnc1C(O)c1ccccc1 (stereo not given)	none
c1cnc2c(SCc3ccc(-c4nnco4)cc3)cccc2c1	Fluor 339 460 3.33 (not shown: DPM-DC inhibit)
CCCCc1nc(N2CCOCC2)c(C#N)c2c1COC(C)(C)C2	Fluor 339 460 2.3 (not shown: DPM-DC inhibit)
CCOC(=O)CSc1nc(-c2ccc3c(c2)OCO3)ccc1C#N	Fluor 339 460 2.25 (not shown: DPM-DC inhibit)
C=CCc1c(C)nc(SCC(=C)C)[nH]c1=O	none
CN(C)c1oc(-c2ccc(OCc3ccc(Cl)cc3)cc2)nc1C#N	Fluor 339 460 3.3
CCc1cc2c(=O)c(-c3nc4ccccc4n3C)c(C)oc2c(CN2CCN(C)CC2)c1O	DPM-DC inhibit active, Fluor 339 460 3.5
CCOc1cc(S(=O)(=O)NCc2ccco2)c(OCC)cc1-n1cnnn1	Fluor 339 460 3.21 (not shown: DPM-DC inhibit)
COc1ccc2cc3cc(C(=O)NCCN4CCN(c5ccccc5F)CC4)oc3nc2c1	Fluor 339 460 5.06 (not shown: DPM-DC inhibit)
Cc1cc2oc3c(c(=O)c2cc1C)C(c1ccc(C(C)C)cc1)N(CCCN1CCOCC1)C3=O (stereo not given)	none
O=C1c2oc3ccccc3c(=O)c2C(c2ccc(Br)cc2)N1c1ncccn1 (stereo not given)	none
C=C1CSc2nc(=O)c3c4c(sc3n21)CCC4	none
CCOC(=O)c1cc(-c2nnc(-c3ccc(Oc4ccccc4)cc3)o2)c(C)nc1C	none
CCN(CC)S(=O)(=O)c1ccc(NC(=O)Cn2c(=O)sc3ccccc32)cc1	none
COc1cc(OC)cc(C(=O)Nc2ccc(-c3nc4ccccc4o3)cc2)c1	Fluor 339 460 2.2 (not shown: DPM-DC inhibit)
COc1ccc2[nH]c(C)c(CN3CCC(C)CC3)c(=O)c2c1	none
COc1ccc(C)cc1NC(=O)c1cnc2scc(C)n2c1=O	Fluor 339 460 2.1 (not shown: DPM-DC inhibit)
Cc1ccc(S(=O)(=O)NC(CN2CCOCC2)=NCCNS(=O)(=O)c2ccccc2)cc1	none
CC(C(=O)Nc1ccc2c(c1)OCO2)N(c1ccc(Cl)cc1)S(C)(=O)=O (stereo not given)	none
COC(=O)c1c(N)n(-c2ccc(NC(C)=O)cc2)c2nc3ccccc3nc12	Fluor 339 460 3.8 (not shown: DPM-DC inhibit)
CCn1c(CNC(=O)c2cccc(C)c2)nc2ccccc21	none
COC(=O)CSc1nc(N2CCOCC2)c2c(c1C#N)CC(C)(C)N(C)C2	Fluor 339 460 2.1
CC(=O)c1cc2c(O)c(O)ccc2o1	none
C=CCn1c(=O)/c(=C/c2cc(OC)c(OC)c(OC)c2)s/c1=C(/C#N)c1nc2ccccc2n1C	none
C=CCNc1ncnc2c1[nH]c1ccc(C)cc12	Fluor 339 460 3.99 (not shown: DPM-DC inhibit)
COc1ccc(-c2oc3ncnc(NCCN4CCOCC4)c3c2-c2ccc(OC)cc2)cc1	Fluor 339 460 3.8 (not shown: DPM-DC inhibit)
CSc1nc(NCc2ccco2)c2c3c(sc2n1)CN(C)CC3	none
Cc1ccc(NC(=O)N(Cc2ccc3c(c2)OCO3)Cc2cc3cc4c(cc3[nH]c2=O)OCCO4)cc1	none
COc1cccc(C(C(=O)NCc2ccco2)N(C(=O)Cn2nnc3ccccc32)C2CC2)c1OC (stereo not given)	none
COC(=O)Cc1cc(=O)[nH]c(/N=C(/NC(=O)c2ccccc2)Nc2ccccc2C)n1	none
CCCCCn1c(N)c(C#N)c2nc3ccccc3nc21	Fluor 339 460 5.03 (not shown: DPM-DC inhibit)
c1ccc(Cn2nnc3c(N4CCc5ccccc54)ncnc32)cc1	Fluor 339 460 4.3 (not shown: DPM-DC inhibit)
CN1CCN(C(=O)c2cnn3c(C(F)(F)F)cc(-c4ccc5c(c4)OCO5)nc23)CC1	none
CCOC(=O)N1CCN(C(=O)C2CCCN(S(C)(=O)=O)C2)CC1 (stereo not given)	none
COc1ccc2cc3cc(C(=O)Nc4ccccc4N4CCN(C)CC4)oc3nc2c1	none
COc1ccc2c(c1OC)CN(C)CCc1cc3c(cc1C(O)C2)OCO3 (stereo not given)	PMK inhibit 25.0

Source: PubChem BioAssay
